Sampled rows, rich in hits. Any-hit rate of the full collection: about 6.7%.
T cruzi growth-1 – T. cruzi intracellular proliferation inhibitors, primary screen, cell-based, beta-gal Tulahuen parasites, NIH3T3 host, luminescence; inhibition, % at 8.34 µM; T. cruzi beta-gal in NIH3T3, GalScreen luminescence, 90 h; 77,000 tested, 5.9% active;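 active = mean inhibition above about 93%, with at least 55% of replicates each passing it, limit read from the data, passing the limit was not always enough; inconclusive = only one of those two conditions holds; inactive = neither condition holds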
Pf Dd2 growth – P. falciparum Dd2 growth inhibitors, primary screen, SYBR Green fluorescence, single dose replicates. AID 1159554, 2015. activity change, % at 10 µM. 72 h; hits give low values. 94,000 tested, 2.3% active; in the data active = activity change below about -80%; inconclusive = no clear call, values can overlap the other calls
C diff HTS – C. difficile growth inhibitors, primary screen, HTS; growth activity, negative = inhibition, % at 16 µg/mL (by protocol); 86,000 tested, 0.25% active; AID 1259249, 2017; Clostridium difficile clinical isolate growth, OD600, 24 h; hits give low values;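 active = mean growth activity at or below -80% and every replicate also at or below -80%; inconclusive = mean at or below -80% but some replicate above -80%; inactive = mean growth activity above -80%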
T cruzi growth-2 – T. cruzi intracellular proliferation inhibitors, confirmation, cell-based, NIH3T3 host, beta-gal parasite, luminescence, cherry-pick; inhibition, % at 8.35 µM; AID 651739, 2012; T. cruzi beta-gal in NIH3T3, GalScreen luminescence, 90 h; shares compounds with T cruzi growth-1; 5,600 tested, 72% active;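 active = mean replicate inhibition above about 95% and at least 55% of replicates individually reaching it, limit read from the data; inconclusive = only one of the two criteria is met; inactive = neither criterion is met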
T cruzi growth-3 – inhibitors of intracellular T. cruzi replication, confirmation, NIH3T3 host cells, beta-gal parasites, cherry-pick, set 2. 5,600 tested, 21% active. inhibition, % at 2.09 µM. shares compounds with T cruzi growth-1. T. cruzi beta-gal in NIH3T3, GalScreen luminescence, 90 h. AID 651740, 2012;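 active = mean inhibition above about 95%, with at least 55% of replicates also reaching it, limit read from the data; inconclusive = meets just one of the two conditions; inactive = meets neither condition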
3T3 cytotox – cytotoxicity in mouse NIH/3T3 fibroblasts, confirmation, cytotoxicity control for T. cruzi proliferation inhibitor project, cell-based, cherry-pick, single point; shares compounds with T cruzi growth-1; NIH/3T3 viability, CellTiter-Glo ATP luminescence, 90 h; cytotoxicity (signal decrease), % at 8.35 µM; 5,600 tested, 14% active; AID 651742, 2012;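 active = mean signal decrease across replicates above about 35% based on untreated-well scatter, with enough replicates individually passing, limit read from the data; inconclusive = no rule stated though some were filed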
NIH3T3 tox 2 – NIH/3T3 fibroblast cytotoxicity, confirmation, cytotoxicity control, cell-based, cherry-pick, single point, set 2. inhibition, % at 24.9 µM. 5,600 tested, 56% active. NIH/3T3 viability, CellTiter-Glo ATP luminescence, 90 h. shares compounds with T cruzi growth-1. AID 651744, 2012;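 active = mean loss of cell viability signal at or above a set limit, and enough replicates individually reaching it; inconclusive = meets only the mean limit or only the replicate share; inactive = meets neither condition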
Each line names hits and unclear results; the compound was inactive in the other large screens (follow-up assays come after a bar, where shown).

C[C@H](CO)N1C[C@H](C)[C@H](CN(C)C(=O)Nc2ccc(F)cc2)Oc2c(NC(=O)CCCCCC(=O)Nc3ccccc3N)cccc2C1=O	none (no result: T cruzi growth-1)
CC(=O)N1[C@@H]2c3ccc(C4=CCCCC4)c(=O)n3C[C@H]1[C@H](CO)[C@H]2C(=O)N[C@@H](C)c1ccccc1	T cruzi growth-1 active (no result: Pf Dd2 growth) | T cruzi growth-2 inactive | T cruzi growth-3 inactive | 3T3 cytotox inactive | NIH3T3 tox 2 inactive
CC(C)NC(=O)N[C@H]1CC[C@@H](CCNC(=O)C2CCOCC2)O[C@H]1CO	none (no result: C diff HTS)
COc1ccc(NC(=O)Nc2cccc3c2O[C@H](CN(C)Cc2ccc(Cl)c(Cl)c2)[C@@H](C)CN([C@H](C)CO)C3=O)cc1	none
COc1ccccc1-c1ccc([C@H]2[C@@H](CO)N(C(=O)C3CCCCC3)[C@H]2C#N)cc1	none
COc1ccc(C[C@H]2CCn3cc(nn3)COC[C@H](C(C)C)NC2=O)cc1	none (no result: T cruzi growth-1, Pf Dd2 growth)
COc1ccc(NC(=O)Nc2ccc3c(c2)C(=O)N([C@@H](C)CO)C[C@H](C)[C@@H](CN(C)S(=O)(=O)c2ccc(OC)cc2)OCCCC[C@@H](C)O3)cc1	none
CCC(=O)N1CC2(C1)[C@H](c1ccccc1)[C@H](CO)N2C(=O)NC(C)C	none (no result: T cruzi growth-1)
C[C@@H]1CN([C@@H](C)CO)C(=O)c2cccc(NC(=O)NC3CCCCC3)c2O[C@H]1CN(C)Cc1ccc(Cl)c(Cl)c1	T cruzi growth-1 inconclusive | T cruzi growth-2 107 | T cruzi growth-3 inactive | 3T3 cytotox inactive | NIH3T3 tox 2 70
CS(=O)(=O)N1CCCCN2[C@@H](CO)[C@@H](c3ccc(-c4cccc(C#N)c4)cc3)[C@@H]2C1	none
CO[C@H]1CN(C)C(=O)c2ccc(NC(=O)C3CC3)cc2OC[C@@H](C)N(Cc2cncnc2)C[C@H]1C	none (no result: Pf Dd2 growth, C diff HTS)
COC(=O)C[C@@H]1CC[C@H]2[C@H](COc3ccc(NC(=O)c4ccc(F)c(F)c4)cc3C(=O)N2C)O1	none
C[C@@H]1CN([C@H](C)CO)C(=O)c2cc(NC(=O)Nc3ccc(F)cc3)ccc2O[C@@H](C)CCCCO[C@@H]1CN(C)S(=O)(=O)c1ccccc1	T cruzi growth-1 103, Pf Dd2 growth -82 | T cruzi growth-2 inactive | T cruzi growth-3 inactive | 3T3 cytotox inactive | NIH3T3 tox 2 inactive
C[C@@H]1CN([C@@H](C)CO)C(=O)c2cc(NS(=O)(=O)c3ccc(Cl)cc3)ccc2O[C@@H]1CN(C)Cc1ccc(-c2ccccc2)cc1	T cruzi growth-1 inconclusive | T cruzi growth-2 inconclusive | T cruzi growth-3 inactive | 3T3 cytotox 82 | NIH3T3 tox 2 103
CN(C)CC#Cc1ccc([C@H]2[C@@H](CO)N3CCCCN(C(=O)C4CC4)C[C@H]23)cc1	T cruzi growth-1 102 | T cruzi growth-2 inactive | T cruzi growth-3 inactive | 3T3 cytotox inactive | NIH3T3 tox 2 36
C[C@H]1CN([C@@H](C)CO)C(=O)c2cc(C#CCc3ccccc3)cnc2O[C@@H]1CN(C)C(=O)C1CCCCC1	T cruzi growth-1 inconclusive, Pf Dd2 growth -83.3 | T cruzi growth-2 96.4 | T cruzi growth-3 inactive | 3T3 cytotox inactive | NIH3T3 tox 2 96.7
COc1ccc(S(=O)(=O)N(C)C[C@H]2Oc3cc(C#CC4CCCC4)ccc3S(=O)(=O)N([C@H](C)CO)C[C@@H]2C)cc1	none
O=C(NCCN1CCCC1)[C@H]1[C@H](CO)[C@H]2Cn3c(cccc3=O)[C@@H]1N2C(=O)c1ccccc1	T cruzi growth-1 96 (no result: Pf Dd2 growth) | T cruzi growth-2 inactive | T cruzi growth-3 inactive | 3T3 cytotox inactive | NIH3T3 tox 2 inactive

High-throughput results (PubChem BioAssay)
